# Experimental data taken from PubChem BioAssay.
# Active and inactive are the calls of the source.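 The calls were made as follows, unless noted: active = fluorescence slope higher than the sample average by over 3 SD (cut at about -0.22 in these data, passing the limit was not always enough); inactive = the rest.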
# What was measured:
# [1] = inhibitors of TNFa-induced NFkB p65 translocation, primary screen, imaging, HUVEC, MLSMR starter and 10KST1 sets (AID 438;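 active = inhibition above 20% together with a positive visual image hit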;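 also: compound added about 3h40 before a 20 min TNFalpha stimulation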;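 as to inhibition: signal is the nuclear over cytoplasmic p65 intensity ratio per well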); conditions: HUVEC TNFa-induced p65 nuclear translocation; cell count: measured here: nuclei count (cytotoxicity indicator), at 2.08 µM; inhibition: at 2 µM, stronger effect = higher value, 0% TNFa-plus-vehicle, 100% no-TNFa wells
# [2] = reduction of polyQ htt aggregates in cells – imaging, exon1htt(103Q)mCFP cells, high-content imaging, primary screen (AID 483;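 active = visual image review flags a hit and inhibition of aggregation exceeds 20%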;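 also: compound exposure lasted 3 days before fixation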;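 as to nuclei count: percent of the per-plate median nuclei count of sample wells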); conditions: exon1htt(103Q)mCFP cell line, aggregate imaging, at 2 µM; inhibition of aggregation: stronger effect = higher value; nuclei count: measured here: cell count, toxicity
# [3] = endothelial E-selectin expression blockers – imaging, HUVEC, immunofluorescence, MLSMR starter and 10KST1 sets, primary screen (AID 487;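 active = visually confirmed hit in the image check and inhibition above 20%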;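 as to inhibition: signal is fraction of cell area covered by stained E-selectin grains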;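 as to nuclei count: 100% = median nuclei count of all wells on the same plate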); conditions: HUVEC TNFalpha-induced E-selectin immunofluorescence imaging, at 2 µM; inhibition: stronger effect = higher value; nuclei count: measured here: cell number, toxicity
# [4] = biological target: Voltage-gated potassium channel subunit beta-2 (Rattus norvegicus) (UniProt P62483); assay: inhibitors of rat Kvbeta2 reductase activity – biochemical, NADPH fluorescence, primary screen (AID 622); conditions: recombinant KvBeta, 4-cyanobenzaldehyde reduction, at 10 µM, stronger effect = higher value;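 also: slope of raw intensity against log time taken from 70 to 1610 s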
# Sequence of Voltage-gated potassium channel subunit beta-2 (Rattus norvegicus) (P62483 whole entry, looked up): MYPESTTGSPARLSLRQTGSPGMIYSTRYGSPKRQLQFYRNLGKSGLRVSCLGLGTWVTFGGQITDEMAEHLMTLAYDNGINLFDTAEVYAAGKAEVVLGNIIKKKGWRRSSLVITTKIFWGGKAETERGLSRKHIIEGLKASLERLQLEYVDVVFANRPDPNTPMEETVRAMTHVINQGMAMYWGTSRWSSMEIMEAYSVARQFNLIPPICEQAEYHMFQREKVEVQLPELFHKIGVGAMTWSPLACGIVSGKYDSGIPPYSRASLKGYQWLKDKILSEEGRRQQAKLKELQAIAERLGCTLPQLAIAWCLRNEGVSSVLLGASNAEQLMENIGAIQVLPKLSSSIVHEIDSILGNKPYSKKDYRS
# [5] = biological target: Voltage-gated potassium channel subunit beta-2 (Rattus norvegicus) (UniProt P62483); assay: enhancers of rat Kvbeta2 NADPH turnover – biochemical, NADPH fluorescence, primary screen (AID 623;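 active = NADPH fluorescence slope more negative than the mean of all samples by about 3 SD, 99.7% confidence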;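 also: fluorescence intensity change per second fitted from 20 to 320 s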); conditions: Recombinant KvBeta, NADPH fluorescence decrease slope, 10 min; at 10 µM; stronger effect = lower value
# [6] = biological target: Alpha-2C adrenergic receptor (Homo sapiens) (UniProt P18825); assay: compounds altering alpha2C-coupled GIRK flux – cell-based, HEK293 alpha2C/GIRK1/2, thallium flux, primary screen (AID 624;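 active = fluorescence slope after compound addition differing from the mean of all screened samples at 99.7% confidence, in either direction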;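 also: slope of fluorescence ratio to pre-addition baseline per second over 15 to 24 s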); conditions: thallium flux BTC fluorescence, at 10 µM, actives lie on both sides
# Sequence of Alpha-2C adrenergic receptor (Homo sapiens) (P18825 whole entry, looked up): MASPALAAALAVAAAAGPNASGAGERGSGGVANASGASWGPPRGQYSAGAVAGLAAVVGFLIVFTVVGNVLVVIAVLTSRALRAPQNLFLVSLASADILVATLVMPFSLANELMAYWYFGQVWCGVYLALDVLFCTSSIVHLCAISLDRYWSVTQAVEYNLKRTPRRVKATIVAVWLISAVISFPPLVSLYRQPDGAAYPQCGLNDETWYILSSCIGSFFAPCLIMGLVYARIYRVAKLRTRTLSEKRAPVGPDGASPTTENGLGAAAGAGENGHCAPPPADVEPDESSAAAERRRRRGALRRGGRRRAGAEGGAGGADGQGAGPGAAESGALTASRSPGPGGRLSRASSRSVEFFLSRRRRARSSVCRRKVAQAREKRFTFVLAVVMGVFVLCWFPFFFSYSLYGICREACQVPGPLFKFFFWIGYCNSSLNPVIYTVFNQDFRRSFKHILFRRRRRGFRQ
# [7] = blockers of RIG-like receptor reporter activation – cell-based, Sendai virus stimulus, luciferase, 10K MLSCN set, TLR/RLR signaling modifier project, primary screen (AID 602276;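 active = inhibition at or above 50% at 10 µM; inactive = inhibition below 50%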;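 also: firefly luciferase from ISG56 promoter only with Renilla not read in this screen; 0% = Sendai virus plus DMSO and 100% = medium plus DMSO without virus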); conditions: HEK293 RL24 IRF3 luciferase reporter, at 10 µM, stronger effect = higher value
# [8] = TLR3 IRF3 reporter activation blockers – cell-based, poly I:C stimulus, luciferase, 10K MLSCN set, primary screen (AID 602277;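 active = inhibition of the reporter signal at or above 50%; inactive = inhibition below 50%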); conditions: HEK293-TLR3 RL24 IRF3 luciferase reporter, at 10 µM, stronger effect = higher value
Structure (SMILES),cell count [1],inhibition [1],inhibition of aggregation [2],nuclei count [2] [%],inhibition [3],nuclei count [3] [%],fluorescence slope [4],NADPH fluorescence slope [5],slope [6],inhibition [7],inhibition [8]
Cc1cccc(OCC(=O)N(Cc2cccs2)C2CCS(=O)(=O)C2)c1C (stereo not drawn),220,2.4% (inactive),0.4% (inactive),88.1,-142% (inactive),112,-0.639 (inactive),-3.9e-05 (inactive),0.00768 (inactive),13.8% (inactive),16.1% (inactive)
CCCCc1nccn1CCn1ccnc1CCCC,514,-5% (inactive),53.1% (active),75,-75% (inactive),108,-0.489 (inactive),1.9e-05 (inactive),0.00472 (inactive),26.7% (inactive),25.7% (inactive)
CCC1CCCCN1CCNS(=O)(=O)c1ccc2c(c1)oc(=O)n2C (stereo not drawn),809,1.8% (inactive),19.9% (inactive),97.2,-92.7% (inactive),116,-0.581 (inactive),-4.9e-05 (inactive),0.00605 (inactive),14.3% (inactive),39.8% (inactive)
Cc1ccc(C)c(C(=O)CC2(O)C(=O)Nc3ccccc32)c1 (stereo not drawn),602,-11% (inactive),23.6% (inactive),62.9,-108% (inactive),126,-0.416 (inactive),-3.2e-05 (inactive),0.00493 (inactive),3.23% (inactive),-1.7% (inactive)
Cc1csc2nc(CSc3ccc(Cl)cc3)cn12,41,-8.7% (inactive),-15% (inactive),80.6,-112% (inactive),138,-0.601 (inactive),-2e-05 (inactive),0.00271 (inactive),-42.1% (inactive),-126% (inactive)
Cc1ccccc1-n1c(=O)c2ccccc2n2nnnc12,789,-6.4% (inactive),-0.5% (inactive),125,-23.1% (inactive),103,-0.517 (inactive),2.5e-05 (inactive),0.00577 (inactive),-17% (inactive),-4.05% (inactive)
COc1cc(S(=O)(=O)n2nnc3ccccc32)c(OC)cc1Cl,629,-3.3% (inactive),-68.5% (inactive),93,-51.9% (inactive),122,-0.382 (inactive),3.8e-05 (inactive),0.00868 (inactive),13.5% (inactive),-7.7% (inactive)
COc1cccc(C2CC(=O)Nc3c2c(=O)n(C)c(=O)n3C)c1OC (stereo not drawn),499,2.4% (inactive),-11.6% (inactive),39.6,-17.6% (inactive),112,-0.536 (inactive),2e-06 (inactive),0.00679 (inactive),-4.94% (inactive),16.2% (inactive)
Cc1ccc(-c2nc3ncccc3o2)cc1NC(=O)c1ccco1,317,0.6% (inactive),-1.4% (inactive),102,-107% (inactive),102,-0.429 (inactive),2.8e-06 (inactive),0.00563 (inactive),-1.98% (inactive),14.6% (inactive)
O=C(Cn1nnc(-c2ccccc2)n1)Nc1ccccc1N1CCOCC1,584,3% (inactive),5.4% (inactive),63.9,-16% (inactive),107,-0.602 (inactive),2.3e-05 (inactive),0.0042 (inactive),14.7% (inactive),14.8% (inactive)
O=C(NC1CCN(Cc2nnnn2CCc2ccccc2)CC1)c1ccccc1F,744,0% (inactive),-8.8% (inactive),99.7,-44.2% (inactive),116,-0.295 (inactive),-3.3e-06 (inactive),0.00487 (inactive),11.5% (inactive),27.2% (inactive)
CCC(C)(C)n1nnnc1C(c1ccncc1)N1CCN(c2cccc(OC)c2)CC1 (stereo not drawn),410,1% (inactive),-2.6% (inactive),95.6,-31.9% (inactive),98.8,-0.629 (inactive),-2e-05 (inactive),0.00376 (inactive),23.4% (inactive),28.6% (inactive)
c1ccc(-n2ncc3c(NC4CCCCCC4)ncnc32)cc1,691,-0.3% (inactive),3.1% (inactive),115,-56.3% (inactive),122,-0.547 (inactive),-1.1e-06 (inactive),0.007 (inactive),-49.7% (inactive),-136% (inactive)
COc1ccc(-c2nc(C#N)c(N3CCN(c4ccccc4)CC3)o2)cc1,841,1.4% (inactive),-19.5% (inactive),96.2,-64.6% (inactive),118,-0.577 (inactive),1.4e-05 (inactive),0.00659 (inactive),5.66% (inactive),24.4% (inactive)
O=C(Nc1ccccc1)N(O)c1ccc(Cl)cc1,284,-11.4% (inactive),38.9% (active),90.3,44.1% (inactive),85.6,-0.378 (inactive),-7.1e-05 (inactive),0.00373 (inactive),-39.6% (inactive),-78.3% (inactive)
CCOC(=O)CSc1nnc([C@H](CC(C)C)NC(=O)OC(C)(C)C)o1,696,6.5% (inactive),23.3% (inactive),81.4,13.7% (inactive),104,-0.501 (inactive),-1.8e-05 (inactive),0.0048 (inactive),13.5% (inactive),14.4% (inactive)
CCOC(=O)Cn1c(CN(C)Cc2ccccc2)nc2c1c(=O)n(C)c(=O)n2C,241,6.8% (inactive),6.2% (inactive),92.6,26.4% (inactive),94.7,-0.278 (inactive),-3.7e-05 (inactive),0.00521 (inactive),13.2% (inactive),10.8% (inactive)
COc1ccc(OC)c(C(=O)c2coc3ccc(O)c(CN4CCOCC4)c23)c1,282,2.9% (inactive),-12.4% (inactive),120,-28.2% (inactive),109,-0.561 (inactive),-9.1e-06 (inactive),0.00423 (inactive),6.31% (inactive),23% (inactive)
CCc1ccccc1OCCCCCNCCO,459,3.9% (inactive),28.4% (inactive),87.2,53% (inactive),85.2,-0.303 (inactive),-1e-05 (inactive),0.00576 (inactive),10.8% (inactive),31.9% (inactive)
O=C(Nc1ccc(N2C(=O)C3C4C=CC(C4)C3C2=O)cc1)Nc1nncs1 (stereo not drawn),668,-9.8% (inactive),4.9% (inactive),92,-77.5% (inactive),125,-0.579 (inactive),6.4e-08 (inactive),0.0068 (inactive),2.97% (inactive),-2% (inactive)
CCOC(=O)c1cc(CC)sc1NC(=O)CCC(=O)O,415,-3.2% (inactive),3% (inactive),99.8,-75.3% (inactive),109,-0.433 (inactive),-4.9e-06 (inactive),0.00617 (inactive),22% (inactive),26.5% (inactive)
Cc1ccc(-c2nn(C)c(=O)c3ccccc23)cc1S(=O)(=O)NCCN1CCOCC1,325,5% (inactive),13.3% (inactive),100,-24.7% (inactive),113,-0.468 (inactive),4.7e-05 (inactive),0.00544 (inactive),-17.1% (inactive),3.02% (inactive)
CCOC(=O)c1cccnc1SCC(=O)NC(C)CC (stereo not drawn),689,-22.4% (inactive),23.4% (inactive),99.8,-54.6% (inactive),119,-0.469 (inactive),-0.0001 (inactive),0.006 (inactive),7.9% (inactive),17.7% (inactive)
CCCCN(C)CCCNC(=O)CC1Oc2ccccc2NC1=O (stereo not drawn),585,-2.7% (inactive),18.9% (inactive),104,-11.7% (inactive),131,-0.493 (inactive),1.6e-05 (inactive),0.00638 (inactive),13.8% (inactive),36.6% (inactive)
O=C1c2ccccc2C(Nc2ccc(-c3nc4ccccc4[nH]3)cc2)N1Cc1ccco1 (stereo not drawn),701,-6.8% (inactive),-10.2% (inactive),87.9,-26.7% (inactive),108,-0.589 (inactive),-2e-06 (inactive),0.00641 (inactive),-24% (inactive),-47.4% (inactive)
CCOc1ccc(OCc2cccc(C(=O)N3CCOCC3)c2)cc1,383,3.1% (inactive),-7.6% (inactive),101,-148% (inactive),117,-0.407 (inactive),-6.4e-05 (inactive),0.00492 (inactive),-39.6% (inactive),-97.2% (inactive)
CCN(CC)c1nc2nonc2nc1N(CC)CC,314,-11.8% (inactive),-1.5% (inactive),100,-12.1% (inactive),94.7,-0.446 (inactive),-5.6e-05 (inactive),0.00553 (inactive),14.3% (inactive),21.8% (inactive)
Cc1ccccc1-c1nc(Cc2ccccc2)no1,434,-9.1% (inactive),12.9% (inactive),87.9,31.1% (inactive),93.2,-0.341 (inactive),-3.8e-05 (inactive),0.00721 (inactive),-43.9% (inactive),-184% (inactive)
